Data: PubChem BioAssay (NCATS)
Unmarked numbers belong to inactive results. Calls of active or inactive are those of the source. No rule for the calls is given here.

assay: qHTS assay for small molecule activators of the human pregnane X receptor (PXR) signaling pathway (AID 720659); conditions: DPX-2 HepG2 CYP3A4-luciferase, 24 h; series mostly up to 92.3 µM; activation: at the top concentration; also: 0% is about no effect

Row | Structure (SMILES) | activation | outcome
1 | N[C@@H](Cc1c[nH]c2ccc(O)cc12)C(=O)O | -2.89% | –
2 | CCC1(c2ccccc2)C(=O)NCNC1=O | – | inactive
3 | COc1ccc2c(c1)c(CC(=O)O)c(C)n2C(=O)c1ccc(Cl)cc1 | – | inactive
4 | CN(Cc1cnc2nc(N)nc(N)c2n1)c1ccc(C(=O)N[C@@H](CCC(=O)O)C(=O)O)cc1 | 27.9% | –
5 | Nc1ccn([C@H]2CC[C@@H](CO)O2)c(=O)n1 | – | inactive
6 | C[C@](N)(Cc1ccc(O)c(O)c1)C(=O)O | 28.4% | –
7 | O=c1[nH]cc(F)c(=O)[nH]1 | 0.0707% | –
8 | COc1ccc2[nH]cc(CCNC(C)=O)c2c1 | – | inactive
9 | Cn1c(=O)c2c(ncn2C)n(C)c1=O | – | inactive
10 | NS(=O)(=O)c1cc2c(cc1Cl)NCNS2(=O)=O | – | inactive
11 | CC(C)Cc1ccc(C(C)C(=O)O)cc1 (stereo not drawn) | 7.42% | –
12 | CCOC(=O)C(C)(C)Oc1ccc(Cl)cc1 | 5.76% | –
13 | O=C(Nc1ccc([N+](=O)[O-])cc1Cl)c1cc(Cl)ccc1O | -8.43% | –
14 | Cc1cn([C@H]2C=C[C@@H](CO)O2)c(=O)[nH]c1=O | – | inactive
15 | Nc1c2c(nc3ccccc13)CCCC2 | -1.44% | –
16 | CC(C)(Oc1ccc(C2CC2(Cl)Cl)cc1)C(=O)O (stereo not drawn) | 0% | –
17 | CC#C[C@]1(O)CC[C@H]2[C@@H]3CCC4=CC(=O)CCC4=C3[C@@H](c3ccc(N(C)C)cc3)C[C@@]21C | -12.9% | –
18 | Cn1c(=O)c2[nH]cnc2n(C)c1=O | -4.54% | –
